The assay in a line: acridine orange-DNA binding displacement – biochemical, fluorescence polarization, cherry-picked samples, set 2, artefact control for KSHV LANA DNA-binding inhibitor project, dose response (AID 504727). In general terms: Fluorescence polarisation rises when a labelled molecule tumbles more slowly, as on binding a larger partner.

Activity calls are given as the source filed them.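 Rule for the calls: active = fitted half-maximal concentration AC50 at or below ten times the highest valid tested dose, with signal falling as DNA is displaced (actives reach about 34 µM in these data); inconclusive = flat fit at moderate signal loss, or poor fit quality; inactive = the rest, including signal rising instead of falling.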

As usually defined, the AC50 is the concentration giving half of the maximal activity seen. With `COC(=O)c1ccccc1NC(=O)CCS(=O)(=O)c1ccc(Br)cc1`, the AC50 result was “inactive”.
`Cn1c(N)c(C(=O)COC(=O)c2ccc(Cl)c(S(=O)(=O)N3CCCC3)c2)c(=O)n(C)c1=O`: the AC50 entry was “inactive”.
As for `O=C(O)CCN1C(=O)/C(=C\c2ccc(-c3nc4ccccc4s3)o2)SC1=S`, the entry is “inactive”; as for `O=C(c1coc(=O)c(Br)c1)N1CCCc2ccccc21`, “inactive”; as for `O=S(=O)(O)c1cc(O)c2cc(Nc3ccccc3)ccc2c1`, “inactive”.
Next, `O=C(Nc1ccc(Br)cn1)c1cccc2ccccc12`: “inactive”.
As for `O=c1[nH]c(=S)[nH]c2c1C(c1ccc(Br)cc1)c1c([nH]c(=S)[nH]c1=O)O2`, the AC50 entry was “inactive”.
`CN(N=Nc1ccc([N+](=O)[O-])cc1)c1ccccc1`: the AC50 is 11 µM (active).
Next, `CCN(Cc1ccccc1)S(=O)(=O)c1cc2[nH]c(=O)c(=O)[nH]c2cc1C`: “inactive”.
On to `COc1ccc(N(C(=O)c2ccc(Cl)cc2)C2=CC3CCC(C2)N3C)cc1` (stereo not drawn), for which the AC50 entry was “inactive”.
For `O=C(C1CCCO1)N1CCN(c2ncccn2)CC1` (stereo not drawn), the AC50 result is “inactive”.
As for `N=C1/C(=C/c2ccc(-c3cccc(C(=O)O)c3)o2)C(=O)N=C2SC(CC(=O)N3CCOCC3)=NN12`, the AC50 result is “inactive”.
As for `COc1ccc(CC(=O)O/N=C(\N)c2ccc(OC)cc2)cc1`, the AC50 entry is “inactive”.
With `O=c1[nH][nH]cc1C=Nc1ccc(Cl)cc1Cl`, the AC50 entry was “inactive”.
For the compound `CN(c1ccc(OCC(=O)OCC(=O)c2c(N)n(C)c(=O)n(C)c2=O)cc1)S(=O)(=O)c1ccc2ccccc2c1`, the AC50 entry is “inactive”.
For `COc1cc2c(cc1OC)CN(C(=O)c1ccc(S(=O)(=O)N3CCCC3)cc1)CC2`, the AC50 entry is “inactive”.
Next, `Cc1ccc2c(c1)nnn2C1CCN(C(=O)c2cccs2)CC1`: “inactive”; `Fc1ccc(C2=CC(c3ccc(Br)o3)n3ncnc3N2)cc1` (stereo not drawn): 11.7 µM (active); `Cc1cc(S(=O)(=O)NC2CCN(Cc3ccccc3)CC2)c(C)cc1Cl`: “inactive”.
As for `O=C(COc1cccc(F)c1)Nc1nc(-c2cccnc2)cs1`, the AC50 entry was “inactive”.
Turning to `O=C(CCCN1C(=O)/C(=C\c2ccco2)SC1=S)Nc1ccc(O)cc1C(=O)O`, the AC50 entry was “inactive”.
Take `CCOC(=O)C(C)(C)N(Cc1ccccc1C)S(=O)(=O)c1ccc(Cl)c([N+](=O)[O-])c1`: the AC50 entry was “inactive”.
Next, `Oc1ccc(-c2nc3ccccn3c2NCc2ccco2)cc1`: “inactive”.

(Values after PubChem BioAssay AID504727 (Broad Institute, 2011).)
